This note sets out measurements from PubChem BioAssay (NCI).

Test [1] in a line: NCI Yeast Anticancer Drug Screen. Data for the rad50 strain (AID 155).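 Also: 0% = growth of vehicle-only cultures of the same strain.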 As to conditions: S. cerevisiae rad50 strain growth inhibition, hits give high values. In a few lines: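 Yeast carrying a defined DNA repair defect were exposed to test compounds, and growth was compared with vehicle-treated controls to give percent inhibition.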
Test [2] in a line: NCI Yeast Anticancer Drug Screen. Data for the mec2-1 strain (AID 157). As to conditions: S. cerevisiae mec2-1 strain, hits give high values. In a few lines: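 Vehicle-treated cultures served as reference for growth inhibition of compound-exposed mec2-1 yeast.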
Test [3] in a line: NCI Yeast Anticancer Drug Screen. Data for the sgs1 mgt1 strain (AID 161).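 Also: 0% = growth of cultures given vehicle only.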 To be noted: S. cerevisiae sgs1 mgt1 strain, hits give high values. In a few lines: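 Inhibition of yeast growth, normalised to vehicle-treated controls, is reported for a strain bearing genetic alterations in DNA damage repair.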
Test [4] can be described thus: NCI Yeast Anticancer Drug Screen. Data for the cln2 rad14 strain (AID 165).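 Also: 0% = growth equal to vehicle treated cultures.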 As to conditions: S. cerevisiae cln2 rad14 strain, hits give high values. The gist of the method:
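Each compound was tested on cln2 rad14 yeast. Inhibition of growth was calculated against vehicle-exposed controls.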

A short description of test [5]: NCI Yeast Anticancer Drug Screen. Data for the bub3 strain (AID 167). To be noted: S. cerevisiae bub3 mutant strain, hits give high values. In a few lines:
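Compounds were applied to a genetically altered yeast strain carrying a cell-cycle control defect. Growth inhibition was scored against vehicle-treated controls.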

Test [6] in a line: NCI Yeast Anticancer Drug Screen. Data for the mlh1 rad18 strain (AID 175). As to conditions: S. cerevisiae mlh1 rad18 strain growth inhibition, hits give high values. In a few lines:
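Vehicle-treated cultures served as the reference for growth inhibition in a yeast strain carrying DNA damage repair alterations exposed to each compound.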

Setting [7] is: at 5.0 µM (retest, dose inferred, filed as 0.5).
The mark [8] stands for this setting: at 50.0 µM (retest, dose inferred, filed as 5.0).

This is part of a sample that, as a whole, favours compounds with a hit. Of some 79,000 tested, about 15% had one in any assay. Values without a mark were called inactive. The source made the active and inactive calls. Rule as the data show it: active = growth inhibition above about 70%; inactive = the rest.

Regarding `C=C(CN(C)C)C(=O)c1ccc(OC2OC(COC(C)=O)C(OC(C)=O)C(OC(C)=O)C2OC(C)=O)cc1` (stereo not given), the growth inhibition in test [1] (setting [7]) is -1%; in test [1] (setting [8]), 2%; in test [1] (at 50.0 µM), -5.65%; in test [2] (setting [7]), 0%; in test [2] (setting [8]) it was 5%; in test [2] (at 50.0 µM) it was -18.4%. The growth inhibition in test [3] (setting [7]) was 3%; in test [3] (setting [8]) it was -43%; in test [3] (at 50.0 µM), -8.8%; in test [4] (setting [7]), 7%; in test [4] (setting [8]), 2%; in test [4] (at 50.0 µM), 10.4%. Besides, the growth inhibition in test [5] (setting [7]) was 15%; in test [5] (setting [8]), 4%; in test [5] (at 50.0 µM), -3.75%; in test [6] (setting [7]), 5%; in test [6] (setting [8]), 2%; in test [6] (at 50.0 µM), -18.9%.
In the case of `COC(=O)C1(Cc2ccc(C)cc2)Cc2c(C)cccc2C1=O` (stereo not given), the growth inhibition is -2% in test [1] (setting [7]); 47% in test [1] (setting [8]); 70.3% (active) in test [1] (at 50.0 µM); -2% in test [2] (setting [7]); 35% in test [2] (setting [8]); 39.9% in test [2] (at 50.0 µM). Also, the growth inhibition is 13% in test [3] (setting [7]); 45% in test [3] (setting [8]); 75.8% (active) in test [3] (at 50.0 µM); 6% in test [4] (setting [7]); 32% in test [4] (setting [8]); 55.9% in test [4] (at 50.0 µM). The growth inhibition in test [5] (setting [7]) is 17%; in test [5] (setting [8]), 71% (active); in test [5] (at 50.0 µM), 75.2% (active); in test [6] (setting [7]), -1%; in test [6] (setting [8]) it was 54%; in test [6] (at 50.0 µM) it was 54.4%.
For `c1ccc2c(c1)ccc1c[n+]3c4ccccc4ccc3n12`, the growth inhibition in test [1] (setting [7]) was 62%; in test [1] (setting [8]) it was 94% (active); in test [1] (at 50.0 µM), 73.6% (active); in test [2] (setting [7]) it was 28%; in test [2] (setting [8]) it was 88% (active); in test [2] (at 50.0 µM) it was 85.5% (active). Further, the growth inhibition is 34% in test [3] (setting [7]); 82% (active) in test [3] (setting [8]); 68% in test [3] (at 50.0 µM); 57% in test [4] (setting [7]); 91% (active) in test [4] (setting [8]); 87% (active) in test [4] (at 50.0 µM). Also, the growth inhibition in test [5] (setting [7]) is 55%; in test [5] (setting [8]), 93% (active); in test [5] (at 50.0 µM), 73.4% (active); in test [6] (setting [7]), 56%; in test [6] (setting [8]), 91% (active); in test [6] (at 50.0 µM), 83.2% (active).
Take `CC(=O)OCC1OC(N2CCc3cc([N+](=O)[O-])ccc32)C(OC(C)=O)C(OC(C)=O)C1OC(C)=O` (stereo not given): the growth inhibition in test [1] (setting [7]) is 2%; in test [1] (setting [8]), -4%; in test [1] (at 50.0 µM) it was -15.4%; in test [2] (setting [7]), -19%; in test [2] (setting [8]) it was 20%; in test [2] (at 50.0 µM), -1.35%. The growth inhibition in test [3] (setting [7]) is 3%; in test [3] (setting [8]), 23%; in test [3] (at 50.0 µM), -9.2%; in test [4] (setting [7]), 7%; in test [4] (setting [8]), -3%; in test [4] (at 50.0 µM) it was 41.9%. Further, the growth inhibition in test [5] (setting [7]) is 3%; in test [5] (setting [8]), 1%; in test [5] (at 50.0 µM), -3.25%; in test [6] (setting [7]), 11%; in test [6] (setting [8]), 18%; in test [6] (at 50.0 µM) it was -16.8%.
For `COc1ccc2c(Cc3ccc(Cl)cc3)cncc2c1O`, the growth inhibition in test [1] (setting [7]) was 5%; in test [1] (setting [8]), 91% (active); in test [1] (at 50.0 µM), 98.1% (active); in test [2] (setting [7]), 14%; in test [2] (setting [8]), 97% (active); in test [2] (at 50.0 µM), 99.2% (active). The growth inhibition was 15% in test [3] (setting [7]); 96% (active) in test [3] (setting [8]); 97.2% (active) in test [3] (at 50.0 µM); 2% in test [4] (setting [7]); 87% (active) in test [4] (setting [8]); 99% (active) in test [4] (at 50.0 µM). The growth inhibition was 10% in test [5] (setting [7]); 93% (active) in test [5] (setting [8]); 99% (active) in test [5] (at 50.0 µM); 21% in test [6] (setting [7]); 96% (active) in test [6] (setting [8]); 99.1% (active) in test [6] (at 50.0 µM).
For the compound `COC(=O)C1=C(C)NC(C)=C(C(=O)OC)C1c1ccc(NCc2ccccc2)c([N+](=O)[O-])c1`, the growth inhibition was 4% in test [1] (setting [7]); 59% in test [1] (setting [8]); 16.9% in test [1] (at 50.0 µM); 0% in test [2] (setting [7]); 53% in test [2] (setting [8]); 3.65% in test [2] (at 50.0 µM). For the same compound, the growth inhibition in test [3] (setting [7]) is -1%; in test [3] (setting [8]), 73% (active); in test [3] (at 50.0 µM) it was 12.3%; in test [4] (setting [7]) it was 0%; in test [4] (setting [8]), 74% (active); in test [4] (at 50.0 µM), 0.55%. Besides, the growth inhibition in test [5] (setting [7]) is 1%; in test [5] (setting [8]), 68%; in test [5] (at 50.0 µM), 6.45%; in test [6] (setting [7]), 0%; in test [6] (setting [8]) it was 71% (active); in test [6] (at 50.0 µM), 40.1%.
As for `N#Cc1c(N)nc2c(N=Nc3ccccc3)c(N)nn2c1Nc1ccccc1`, the growth inhibition in test [1] (setting [7]) is -2%; in test [1] (setting [8]), 38%; in test [1] (at 50.0 µM) it was 51.5%; in test [2] (setting [7]), -2%; in test [2] (setting [8]) it was 39%; in test [2] (at 50.0 µM) it was 16.4%. Further, the growth inhibition in test [3] (setting [7]) is 19%; in test [3] (setting [8]), 85% (active); in test [3] (at 50.0 µM), 79.2% (active); in test [4] (setting [7]), 1%; in test [4] (setting [8]) it was 5%; in test [4] (at 50.0 µM), 16.4%. In addition, the growth inhibition is -5% in test [5] (setting [7]); 31% in test [5] (setting [8]); -30.6% in test [5] (at 50.0 µM); -4% in test [6] (setting [7]); 55% in test [6] (setting [8]); 76.1% (active) in test [6] (at 50.0 µM).
As to `O=C1C=C(c2ccccc2)S(=O)(=O)c2c(O)cccc21`, the growth inhibition was 88% (active) in test [1] (setting [7]); 100% (active) in test [1] (setting [8]); 99.6% (active) in test [1] (at 50.0 µM); 76% (active) in test [2] (setting [7]); 100% (active) in test [2] (setting [8]); 99.6% (active) in test [2] (at 50.0 µM). Moreover, the growth inhibition in test [3] (setting [7]) is 80% (active); in test [3] (setting [8]) it was 100% (active); in test [3] (at 50.0 µM) it was 99.5% (active); in test [4] (setting [7]), 46%; in test [4] (setting [8]), 99% (active); in test [4] (at 50.0 µM), 99% (active). Besides, the growth inhibition is 71% (active) in test [5] (setting [7]); 99% (active) in test [5] (setting [8]); 99.2% (active) in test [5] (at 50.0 µM); 94% (active) in test [6] (setting [7]); 100% (active) in test [6] (setting [8]); 99.7% (active) in test [6] (at 50.0 µM).
Turning to `N#CCCN(CCC#N)Cc1c(O)c(O)c(CN(CCC#N)CCC#N)c2ccccc12`, the growth inhibition in test [1] (setting [7]) was -2%; in test [1] (setting [8]) it was 12%; in test [1] (at 50.0 µM), 61.1%; in test [2] (setting [7]), -1%; in test [2] (setting [8]) it was 41%; in test [2] (at 50.0 µM), 48%. The growth inhibition in test [3] (setting [7]) is -10%; in test [3] (setting [8]), 46%; in test [3] (at 50.0 µM), 59.2%; in test [4] (setting [7]) it was 0%; in test [4] (setting [8]) it was -7%; in test [4] (at 50.0 µM), 46.2%. The growth inhibition in test [5] (setting [7]) is -3%; in test [5] (setting [8]) it was 26%; in test [5] (at 50.0 µM) it was 54%; in test [6] (setting [7]), -4%; in test [6] (setting [8]), 25%; in test [6] (at 50.0 µM), 59%.
As for `S=C1NC2=C(CSC/C2=C\c2cccc(Br)c2)C(c2cccc(Br)c2)N1` (stereo not given), the growth inhibition in test [1] (setting [7]) was 9%; in test [1] (setting [8]), 98% (active); in test [1] (at 50.0 µM), 92.7% (active); in test [2] (setting [7]) it was 1%; in test [2] (setting [8]), 98% (active); in test [2] (at 50.0 µM), 94.3% (active). Besides, the growth inhibition in test [3] (setting [7]) is -1%; in test [3] (setting [8]), 98% (active); in test [3] (at 50.0 µM), 95.7% (active); in test [4] (setting [7]) it was -8%; in test [4] (setting [8]) it was 96% (active); in test [4] (at 50.0 µM) it was 90% (active). Besides, the growth inhibition in test [5] (setting [7]) is -15%; in test [5] (setting [8]), 98% (active); in test [5] (at 50.0 µM), 93.8% (active); in test [6] (setting [7]), 5%; in test [6] (setting [8]) it was 98% (active); in test [6] (at 50.0 µM) it was 93.8% (active).
